# Experimental data taken from the supplement of paper PMC12632987.
# T1: USP38, Q8NB14
# T1 chain: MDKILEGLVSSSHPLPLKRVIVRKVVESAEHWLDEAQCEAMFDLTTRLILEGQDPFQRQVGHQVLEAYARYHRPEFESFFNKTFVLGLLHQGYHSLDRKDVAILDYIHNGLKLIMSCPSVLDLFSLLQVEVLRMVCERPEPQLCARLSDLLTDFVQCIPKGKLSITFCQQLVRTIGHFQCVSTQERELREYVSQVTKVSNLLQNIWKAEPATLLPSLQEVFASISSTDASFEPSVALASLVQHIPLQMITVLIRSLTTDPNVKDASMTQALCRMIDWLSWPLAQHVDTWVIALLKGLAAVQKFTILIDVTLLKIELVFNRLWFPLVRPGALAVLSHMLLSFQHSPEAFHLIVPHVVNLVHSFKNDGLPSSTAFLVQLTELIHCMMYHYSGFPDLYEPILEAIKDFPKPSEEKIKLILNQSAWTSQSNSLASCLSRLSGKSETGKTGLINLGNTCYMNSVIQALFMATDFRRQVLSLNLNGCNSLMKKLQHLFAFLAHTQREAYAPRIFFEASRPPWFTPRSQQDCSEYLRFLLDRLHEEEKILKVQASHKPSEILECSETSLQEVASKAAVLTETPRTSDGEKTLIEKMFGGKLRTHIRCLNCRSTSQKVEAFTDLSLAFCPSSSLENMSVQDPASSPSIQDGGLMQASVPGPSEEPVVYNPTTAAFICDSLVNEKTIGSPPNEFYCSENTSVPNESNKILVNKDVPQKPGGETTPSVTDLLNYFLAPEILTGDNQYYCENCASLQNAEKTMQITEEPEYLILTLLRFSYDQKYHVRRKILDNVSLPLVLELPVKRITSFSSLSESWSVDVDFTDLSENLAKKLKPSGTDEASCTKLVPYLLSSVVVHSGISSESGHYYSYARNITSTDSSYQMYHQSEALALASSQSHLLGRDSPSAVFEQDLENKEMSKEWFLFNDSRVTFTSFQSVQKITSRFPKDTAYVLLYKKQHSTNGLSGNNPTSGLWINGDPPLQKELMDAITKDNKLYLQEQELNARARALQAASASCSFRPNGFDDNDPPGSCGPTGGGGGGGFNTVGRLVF
# B1: usp_38_diff_out_4_12_555 (protein)
# chain: SAEEEKEKLEKLKEELKKKSEELKELADKLLAEVKEKKDRATYKKAEEELNKKLTELAELTLETLEATDDDEELEEILKLTDETFTYVSEKAAEMREIMK
# B2: usp_38_diff_out_4_126_546 (protein)
# chain: SRKEEFEKLKKEAEEKMKEAKKLLAEALAALDKDPEKALALLDKAWDALGEAAALLREMRRIAADDPELRKEVKKLEEELDELIDEFTEAATRIYLKIAE
# B3: usp_38_diff_out_3_65_537 (protein)
# chain: EVEELLEEAERRLEEARELIEALRREVESDPSLTIDEVNARLDEAVDLLVEAGEAIRRARRLDPDPEQRERLEELERRLDEVLRLYRETAEFAFLTVAER
# B4: usp_38_diff_out_3_65_536 (protein)
# chain: EVEKLLEEAKKYLEEARKIVEELRREVEEDPTITIDEVNEKLDEAADKIVAAGQKIREAKKLNPDEEQKKQLEELEKELDEVLELYRETAEYAFLKVAER
# B5: usp_38_diff_out_4_12_562 (protein)
# chain: SMEEKEKKVKEALEEMKKLSEEAKEKAKKAAEEAKKTGNLAEFNKKMNELINKLTEKTLEVLEKLAELGDEESIEEVLKITSETFTYISQLAAEVKKAAA
# B6: usp_38_diff_out_4_12_558 (protein)
# chain: SEEERKKKREEALKELKKLSEDAKATADKLLAEVKKKKDKATLKAANATLNDLLTKLAEKTLEALELAENDEELEEILKIYDDTATYITTKAAEMKAVLK
# B7: usp_38_diff_out_3_65_542 (protein)
# chain: KVEELLKKAEEKLKEAREKIRELRERVETDPELTEEEIVEMLDEAADLLVEAGEYIREAKKLNPDEEAKKKIKELEKELEELIDEYVEAGERAFLAYGER
# B8: usp_38_diff_out_3_65_534 (protein)
# chain: EVEELLKEAQKKLKEARAIIEALRERVESDPTITIDEVNARLDEAADKIVEAGQYIREAKKLNPDEEQKKKIEELEKELDEVLDEYRETAEFAFLRVAER
# B9: usp_38_diff_out_3_65_532 (protein)
# chain: KVEELLKKAEEKLEEAEKKIKELEKRVKEDPNITEEEVNEMLDEAADLIVEAGKYIREAKKLNPDEEQQERIKELEERLDEVIDLYVKAGEAGFLAVGER
# B10: usp_38_diff_out_4_12_557 (protein)
# chain: AEEEREREFKRKREELKRLSEETKERADKLLEEVKKKKDKATLKEATKKLNEDLTKLAELTLETLELAETDEEVQEILDLFDDTATYVSEKAAEMKEILK
# B11: usp_38_diff_out_4_12_552 (protein)
# chain: AEEERRKELEELLREMEELTEETVARMKELLKELKETKDEEVYEELLKLAEEALTRLAELTTRALELAETDEELEEILRRYSEAVDEIVALMQEARKAMK
# B12: usp_38_diff_out_4_126_545 (protein)
# chain: SREEEFKKLEKEAEKKIEEAKKLLEEALKELDKDPEKALELLDKAWDALGEAAKLLREMRRVAADDEELRKRYKELEEKLDKLIDEFTKAATYIFEKIAE
# B13: usp_38_diff_out_4_12_561 (protein)
# chain: SEEERKKIAEEALEEMEKKSKEVKEKAKKAKEEAIKTKDLAAFNKKMNELIKELTDLTLEKLEKLAEIGDDETIEEILRIAGETFKELSKLAKEVKEAAK
# B14: usp_38_diff_out_4_126_550 (protein)
# chain: SMKEELEKKLEEAKKLAEEALKAAARLVELAATDPSKVAEARAELDALIAAFTKAANEALKLARKDGKYKEEVTKEIDKLTDEVVEAEGKAVEAVAEALA
# B15: usp_38_diff_out_3_65_538 (protein)
# chain: EVQKLLEEAQKLLDEATKIIDELKERVESDPTLTIDEVNEMLDKAADKIVAAGEKINEAKKLNPDEEQKKQIEELEKRLDEVIEKYREAAEYAFLRVAER
# B16: usp_38_diff_out_4_12_551 (protein)
# chain: SAEERRRKREEALERLRRLAEEATREAERLKKEVEEKKDEATLEEALKRANELITELSEATLEALELAENLEEVEEVLRLAEPAFDALAELRVKIEEARK
# B17: usp_38_diff_out_4_12_559 (protein)
# chain: AEEEHKEALEKAKEELKKLSEETIKLAKELLEKVKKEKSRATLKEANEKLNKKITELAEATLKALELAETDEELQEILDLWDKTSTEISRLAKEMREILK
# B18: usp_38_diff_out_4_126_544 (protein)
# chain: SREAEFAALRAEAEAALAEAERLLAEARAELDKDPEKALELLDRAWDALGRAAALLREMRRIAADDPALRAELAALRARLDALIDEFTAAATEIYEKIAE
# B19: usp_38_diff_out_4_99_564 (protein)
# chain: MKEEMVKKVKELKKEAEELLKKAKEAFKLSHEERKKVAEELSKELDELAKELGKIYFEARDTGDKELIKAVNKEADEFVKAYNEAAKELNLLRHEVLEEE
# B20: usp_38_diff_out_3_65_535 (protein)
# chain: KIEELLKEAEKYLEEAEKLVEELRRRVESDPTLTIDELNARLDEAADLIVKAGQKIREAKKLNPDEEQKKKLKELEKRLDEVLKKYREAAEEGFLRVAER
# B21: usp_38_diff_out_4_12_554 (protein)
# chain: SAEERRRRFEEALREMERLHRETIEKLEELKEELKKTKDEKVLEEAEKLANEALSRLAELTTRALEEAENDEEVQEILDLYSRHVDEIVTLMNEMKKIMK
# B22: usp_38_diff_out_4_126_548 (protein)
# chain: SREEEFEKLKEEANKKMKEAKELLEKAKKLLDKDKEEALKYLDEAAEKLGEASKLLRKMREVAKGDEELRKEYKELLEKLNELVDEYTKVATEIYLALAE
# B23: usp_38_diff_out_4_12_556 (protein)
# chain: SPEEEEEARERALRELEERSRRLREEAERLLARVKETRDEATYKEANERLNKGLTELAELTLRTLELTDDDEELERILRLTDETFRYVSEKAAEMRELMK
# B24: usp_38_diff_out_4_126_549 (protein)
# chain: DREKQAEELEKKLEEALKKAKEYLKKAKELLDKDKEETLKALDKSWEALGKASELLRELRRIAIDDPELRERYKKLLEEANKLVDEFTKAAEEIYLKLSE
# B25: usp_38_diff_out_4_126_543 (protein)
# chain: DREKAFDELAKEAEALMKEAKEYLEKAKEAMDKDPEKAKEYLDKAYEALGKLSKALREMRRIARDDPELRKRYKELLKKANELVSEFTKVAEELLLKLSE
# B26: usp_38_diff_out_3_65_541 (protein)
# chain: EIEKLLKEAKKYLEEAKKIIEELRERTRTDPTLTIEEVNEMLDKAADLLVKAGEYIEKAKKLNPDEKQKKEIEKLKKELEELLDEYVEAGEEAYLAVGER
# B27: usp_38_diff_out_4_126_547 (protein)
# chain: GREKEFEKLKKEAEELLKKAKELLEKAKEALDKDPKKAQEYLDKALEYLGKLAKLLREMRRVAEGDPELQKEVKELQKKADELVDEYTKAAEEIYLALAE
# B28: usp_38_diff_out_3_65_533 (protein)
# chain: KVEELLKKAEEKLKEAEKKIRELEERVETDPSLTEEEVNAMLDEAADLIVEAGKYIREAKKLNPDEEQKKRIEELEKRLDEVIDLYVEAGERAFLAVGER
# B29: usp_38_diff_out_3_65_540 (protein)
# chain: EVQELLERAERHLEEAEEIIEELERRTETDPTLTIDEVVEMLDEAADHLVAASEDIKEAKKLNPDEEQKKRIEELEKRLDELIDRYVEAGERAFLAVGER
# B30: usp_38_diff_out_4_12_553 (protein)
# chain: AAEERQKALEKALAEMQKLHEETVKKLKELLEELKKTKKEEILKEAEKLANDALTKLAELTTKALELAETPEEQQAILDLYAQQVTEIVTLMQEAKEAMK
# B31: usp_38_diff_out_4_12_560 (protein)
# chain: AEEEHKKKLEEAKKELEKLSEELKELADKKLEEVKEKKDKATLKEAEKEINEKITELAEKTLKALELAETDEDLQKILDLYDDTATYVSEKAAEMREILK
# B32: usp_38_diff_out_3_65_539 (protein)
# chain: KVEELLERAQEHLEKAEELVEGLRERTATDPTLTIDEVVAMLDEAADHLVAAAQDIEEAKKLDPDEEQQERLEELQERLDRLIDEYERAGREAFLAVGER
# Target: T1, USP38, Q8NB14
# Experiment: median log2 fold change of GCK-ALFA target abundance (FLAG IP / Myc IP barcode read proportion) (log2 ratio); each designed protein is fused to an ALFA-tag nanobody in HEK293 cells to bring the named protein to FLAG-tagged glucokinase (GCK); Myc marks an untargeted standard; higher = target protein stabilised (more abundant)
# Conditions: target protein: 3xFLAG-MCP-GCK-ALFA reporter; HEK293 landing pad (RPLP)
# Outline: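 HEK293 landing-pad cells received a recombined binder library fused to the ALFA nanobody and were induced with 2 μg mL^−1 doxycycline, then transfected with a plasmid encoding a FLAG-tagged target and a Myc-tagged standard. Lysates were collected after 48 h for anti-FLAG and anti-Myc immunoprecipitation, and the circular RNA barcodes were reverse transcribed, amplified and sequenced. Target abundance for each binder is the median log2 ratio of FLAG to Myc barcode read proportions. Barcodes had to reach a proportion of at least 10^−7 in both replicates, each binder needed at least 3 barcodes per replicate, a pseudocount of 10^−6 was applied, and the two replicates were pooled.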
row,Binder,median log2 fold change
1,B1,0.0256
2,B2,-0.11
3,B3,-0.264
4,B4,-0.223
5,B5,-0.588
6,B6,0.037
7,B7,0.499
8,B8,-0.0616
9,B9,-0.0854
10,B10,-0.616
11,B11,-0.539
12,B12,-0.694
13,B13,-0.892
14,B14,0.0827
15,B15,-0.281
16,B16,-0.341

row,Binder,median log2 fold change
1,B17,-0.371
2,B18,-0.215
3,B19,-0.19
4,B20,-0.384
5,B21,0.0829
6,B22,0.358
7,B23,-0.146
8,B24,-1.05
9,B25,-0.661
10,B26,-0.0269
11,B27,0.575
12,B28,0.0706
13,B29,0.111
14,B30,0.201
15,B31,-0.0183
16,B32,-0.504
